# In PubChem BioAssay (EPA / NIEHS):
# Values joined by “and” are separate entries in the source; they are usually repeats but may differ in a detail not shown here. Identical values can stand only once. Records with an inconclusive call do not appear. Active and inactive are the calls of the source. How the source made its calls: active means hit-call score of the fitted dose curve at least 0.9, where 1 is the maximum; inconclusive means response in the unintended direction; inactive means score below 0.9.
# Tests used:
# [1] = molecular target: human Vasopressin 1A Receptor (V1A), AVPR1A (gene 552) (UniProt P37288); assay: NVS_GPCR_hV1A: NovaScreen (NVS) G Protein-Coupled Receptor Assay for human Vasopressin 1A Receptor (V1A) (AID 2283284)
# In short: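 Single-concentration duplicate screen at 25 uM, with concentration-response follow-up (top 50 uM) for actives. The assay measured displacement of a radioligand from human platelet-derived receptor after 1.5 h, detected by filtration and scintillation counting.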
# [2] = molecular target: human Opioid Receptor Mu (Opiate Mu), OPRM1 (gene 4988) (UniProt P35372); assay: NVS_GPCR_hOpiate_mu: NovaScreen (NVS) G Protein-Coupled Receptor Assay for human Opioid Receptor Mu (Opiate Mu) (AID 2283290);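 further: hits lower bound tracer signal versus DMSO meaning displacement of the ligand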
# In short: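 Here, radioligand binding to CHO-extracted receptor was measured after 2.5 h using filter-based scintillation detection. Initial single-concentration screening used 25 uM in duplicate with plate controls; confirmed actives went to concentration-response testing.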
# [3] = molecular target: mouse Cholecystokinin, CCK1 Receptor (CCKA), Cckar (gene 12425) (UniProt O08786); assay: NVS_GPCR_mCCKAPeripheral: NovaScreen (NVS) G Protein-Coupled Receptor Assay for mouse Cholecystokinin, CCK1 Receptor (CCKA) (AID 2283285)
# In short: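 Chemicals were first screened in duplicate at 25 uM, with those meeting threshold (e.g., 30% inhibition) retested in singleton concentration series to 50 uM maximum. Binding of radioligand to mouse pancreatic membranes was read after 2 h by filtration and scintillation counting.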
# [4] = molecular target: rat Serotonin, 5-Hydroxytryptamine Receptor 1 (5HT1), Non-Selective Binding, Htr1a (gene 24473) (UniProt P19327); assay: NVS_GPCR_r5HT1_NonSelective: NovaScreen (NVS) G Protein-Coupled Receptor Assay for rat Serotonin, 5-Hydroxytryptamine Receptor 1 (5HT1), Non-Selective Binding (AID 2283286)
# In short: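 Binding of a radioligand to rat cortex membranes is read by filtration and scintillation counting after 1 h. Compounds were screened at 25 uM in duplicate. Actives were then titrated to a top of 50 uM. DMSO is the baseline.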
# [5] = molecular target: guinea pig Serotonin, 5-Hydroxytryptamine Receptor 4 (5HT4), HTR4 (gene 100135548) (UniProt O70528); assay: NVS_GPCR_g5HT4: NovaScreen (NVS) G Protein-Coupled Receptor Assay for guinea pig Serotonin, 5-Hydroxytryptamine Receptor 4 (5HT4) (AID 2283294)
# In short: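 Compounds first screened in duplicate at 25 uM, actives followed up in concentration series. Binding measured as displacement of specific radioligand from guinea pig striatal membranes, 1 h, filter-based scintillation read-out versus DMSO baseline.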
# [6] = system: rabbit Platelet Activating Factor Receptor (PAF), gene 100354046; assay: NVS_GPCR_rabPAF: NovaScreen (NVS) G Protein-Coupled Receptor Assay for rabbit Platelet Activating Factor Receptor (PAF) (AID 2283287)
# In short: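 Rabbit platelet membrane preparation; radioligand displacement read by filter-based scintillation counting 1 h after dosing, loss of signal versus DMSO. Primary screen in duplicate at 25 uM, actives followed up in concentration series.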
# [7] = molecular target: rat Adrenergic, Alpha 1, Non-selective Receptor (Adra1), Adra1a (gene 29412) (UniProt P43140); assay: NVS_GPCR_rAdra1_NonSelective: NovaScreen (NVS) G Protein-Coupled Receptor Assay for rat Adrenergic, Alpha 1, Non-selective Receptor (Adra1) (AID 2283289)
# In short: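 Chemicals first screened in duplicate at 25 uM, then actives tested in concentration series up to 50 uM. Binding measured as displacement of radioligand from rat forebrain membrane receptors, 1 h, filtration with scintillation readout; DMSO baseline.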
# [8] = system: 5-hydroxytryptamine receptor 2C (pig); assay: NVS_GPCR_p5HT2C: NovaScreen (NVS) G Protein-Coupled Receptor Assay for pig Serotonin, 5-Hydroxytryptamine Receptor 2C (5HT2C) (AID 2283288)
# Procedure: NVS_GPCR_p5HT2C is a biochemical, single-readout assay that uses extracted gene-proteins from Pig choroid plexus membranes in a tissue-based cell-free assay. Measurements were taken 1 hour after chemical dosing in a 48-well plate.NVS_GPCR_p5HT2C is one of one assay component(s) measured or calculated from the NVS_GPCR_p5HT2C assay. It is designed to make measurements of radioligand binding, a form of binding reporter, as detected with scintillation counting signals by Filter-based radiodetection technology.Data from the assay component NVS_GPCR_p5HT2C was analyzed into 1 assay endpoint. This assay endpoint, NVS_GPCR_p5HT2C, was analyzed in the positive analysis fitting direction relative to DMSO as the negative control and baseline of activity. Using a type of binding reporter, loss-of-signal activity can be used to understand changes in the binding as they relate to the gene HTR2C. Furthermore, this assay endpoint can be referred to as a primary readout, because the performed assay has only produced 1 assay endpoint. To generalize the intended target to other relatable targets, this assay endpoint is annotated to the gpcr intended target family, where the subfamily is rhodopsin-like receptor.
# Binding assays used specific radioligands (tritiated, iodinated) with non-radioactive competitive displacement ligands in agonist or antagonist protocols (as indicated) and various reference compounds and inhibitors to titrate specific binding to receptors and transporters. Most enzyme assays (CYPs, kinases, phosphatases, proteases, HDACs) used recombinant protein and specific substrates (fluorescence mostly, some colorimetric and radioactive) and inhibitors, followed by a biochemical separation of substrate and product. All assays for the biochemical HTS were initially run in duplicate at a single concentration (10 uM for CYP450 assays and 25 uM for all others). […] Each assay was run with positive and negative controls, and concurrent controls on every plate. The follow-up (secondary) screen tested active chemical-pairs in concentration series, as well as a few additional assays not tested in the primary screen, some selected negative inactives, and several cases re-run in the concentration series for confirmatory purposes.
# [9] = molecular target: mouse Cholecystokinin, CCK2 Receptor (CCKB), Cckbr (gene 12426) (UniProt P56481); assay: NVS_GPCR_mCKKBCentral: NovaScreen (NVS) G Protein-Coupled Receptor Assay for mouse Cholecystokinin, CCK2 Receptor (CCKB) (AID 2283293)
# In short: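 Mouse forebrain membrane preparation incubated 2 h with chemical and radioligand; bound radioactivity counted after filtration. Single-concentration duplicate screen at 25 uM, then concentration series to 50 uM max for hits, DMSO as baseline.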
# [10] = molecular target: human Orphanin, Opioid Related Nociceptin Receptor 1 (ORL1), OPRL1 (gene 4987) (UniProt P41146); assay: NVS_GPCR_hORL1: NovaScreen (NVS) G Protein-Coupled Receptor Assay for human Orphanin, Opioid Related Nociceptin Receptor 1 (ORL1) (AID 2283283)
# In short: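 Cell-free binding using HEK293-derived receptor protein: radioligand displacement measured by filter scintillation 1 hour after dosing. Primary testing at 25 uM in duplicate, followed by singleton concentration series up to 50 uM; DMSO served as negative control.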
# human Opioid Receptor Mu (Opiate Mu), OPRM1 (gene 4988), sequence (P35372 whole entry, looked up): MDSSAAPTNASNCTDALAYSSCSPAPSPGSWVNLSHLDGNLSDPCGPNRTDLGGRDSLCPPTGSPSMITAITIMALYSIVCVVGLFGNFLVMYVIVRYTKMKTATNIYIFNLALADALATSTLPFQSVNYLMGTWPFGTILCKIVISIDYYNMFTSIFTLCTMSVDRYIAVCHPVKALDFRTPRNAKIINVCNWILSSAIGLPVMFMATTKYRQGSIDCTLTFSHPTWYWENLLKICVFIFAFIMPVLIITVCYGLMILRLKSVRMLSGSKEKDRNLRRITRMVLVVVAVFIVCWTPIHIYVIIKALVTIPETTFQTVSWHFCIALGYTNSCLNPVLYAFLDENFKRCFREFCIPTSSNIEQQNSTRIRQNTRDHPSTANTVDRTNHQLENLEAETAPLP
# human Vasopressin 1A Receptor (V1A), AVPR1A (gene 552), sequence (P37288 whole entry, looked up): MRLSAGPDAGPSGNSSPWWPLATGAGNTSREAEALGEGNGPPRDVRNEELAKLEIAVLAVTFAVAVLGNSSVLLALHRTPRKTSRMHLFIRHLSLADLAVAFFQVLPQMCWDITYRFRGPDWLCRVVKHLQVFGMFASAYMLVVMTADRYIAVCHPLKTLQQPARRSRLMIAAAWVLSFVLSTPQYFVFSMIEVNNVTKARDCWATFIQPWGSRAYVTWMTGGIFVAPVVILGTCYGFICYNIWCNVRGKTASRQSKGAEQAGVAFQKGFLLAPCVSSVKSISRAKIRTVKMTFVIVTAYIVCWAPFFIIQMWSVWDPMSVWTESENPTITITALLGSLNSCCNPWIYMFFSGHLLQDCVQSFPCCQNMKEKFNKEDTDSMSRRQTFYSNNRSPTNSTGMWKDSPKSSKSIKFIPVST
# guinea pig Serotonin, 5-Hydroxytryptamine Receptor 4 (5HT4), HTR4 (gene 100135548), sequence (O70528 whole entry, looked up): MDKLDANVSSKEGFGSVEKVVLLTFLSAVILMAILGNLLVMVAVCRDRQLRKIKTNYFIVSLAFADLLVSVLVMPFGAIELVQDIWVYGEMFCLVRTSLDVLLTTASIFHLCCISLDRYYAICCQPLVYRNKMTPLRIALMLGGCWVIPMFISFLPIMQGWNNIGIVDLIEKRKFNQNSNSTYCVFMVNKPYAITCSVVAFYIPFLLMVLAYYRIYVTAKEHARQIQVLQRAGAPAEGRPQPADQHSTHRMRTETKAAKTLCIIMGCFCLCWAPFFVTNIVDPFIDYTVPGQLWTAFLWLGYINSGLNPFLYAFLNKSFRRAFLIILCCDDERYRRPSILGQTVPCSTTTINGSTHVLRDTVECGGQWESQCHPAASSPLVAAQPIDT
# rat Serotonin, 5-Hydroxytryptamine Receptor 1 (5HT1), Non-Selective Binding, Htr1a (gene 24473), sequence (P19327 whole entry, looked up): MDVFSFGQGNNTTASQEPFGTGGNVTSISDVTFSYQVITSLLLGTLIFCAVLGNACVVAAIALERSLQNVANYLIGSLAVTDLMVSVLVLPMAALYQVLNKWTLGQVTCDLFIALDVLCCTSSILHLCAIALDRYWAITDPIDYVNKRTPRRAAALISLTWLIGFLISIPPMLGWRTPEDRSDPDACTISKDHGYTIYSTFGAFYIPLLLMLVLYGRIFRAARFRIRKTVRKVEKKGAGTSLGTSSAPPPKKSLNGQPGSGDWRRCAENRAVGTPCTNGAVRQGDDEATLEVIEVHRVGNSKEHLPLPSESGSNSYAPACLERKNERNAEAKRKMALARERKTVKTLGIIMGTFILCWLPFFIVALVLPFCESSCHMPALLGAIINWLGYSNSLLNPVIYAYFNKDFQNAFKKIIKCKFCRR
# human Orphanin, Opioid Related Nociceptin Receptor 1 (ORL1), OPRL1 (gene 4987), sequence (P41146 whole entry, looked up): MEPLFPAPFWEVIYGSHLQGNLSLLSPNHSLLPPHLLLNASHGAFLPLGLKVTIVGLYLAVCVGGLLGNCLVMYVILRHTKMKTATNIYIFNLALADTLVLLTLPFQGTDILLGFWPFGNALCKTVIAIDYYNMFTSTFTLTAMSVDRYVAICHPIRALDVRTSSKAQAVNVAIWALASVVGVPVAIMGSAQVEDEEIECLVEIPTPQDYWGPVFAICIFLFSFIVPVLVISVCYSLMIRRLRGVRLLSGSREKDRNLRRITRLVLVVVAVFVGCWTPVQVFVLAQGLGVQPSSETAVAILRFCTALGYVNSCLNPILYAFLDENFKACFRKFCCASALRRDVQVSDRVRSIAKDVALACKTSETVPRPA
# mouse Cholecystokinin, CCK1 Receptor (CCKA), Cckar (gene 12425), sequence (O08786 whole entry, looked up): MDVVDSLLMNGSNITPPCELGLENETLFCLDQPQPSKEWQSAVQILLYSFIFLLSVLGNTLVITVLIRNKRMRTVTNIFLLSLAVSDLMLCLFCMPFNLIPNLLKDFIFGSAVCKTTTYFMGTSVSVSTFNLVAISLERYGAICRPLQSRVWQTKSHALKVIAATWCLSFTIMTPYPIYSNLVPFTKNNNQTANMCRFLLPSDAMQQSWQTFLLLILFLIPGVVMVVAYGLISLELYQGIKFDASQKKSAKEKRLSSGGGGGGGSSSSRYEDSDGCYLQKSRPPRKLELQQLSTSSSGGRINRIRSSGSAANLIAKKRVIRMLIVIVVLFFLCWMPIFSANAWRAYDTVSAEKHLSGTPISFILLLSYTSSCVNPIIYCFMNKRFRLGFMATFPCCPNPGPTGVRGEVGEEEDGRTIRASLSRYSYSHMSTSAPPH
# rat Adrenergic, Alpha 1, Non-selective Receptor (Adra1), Adra1a (gene 29412), sequence (P43140 whole entry, looked up): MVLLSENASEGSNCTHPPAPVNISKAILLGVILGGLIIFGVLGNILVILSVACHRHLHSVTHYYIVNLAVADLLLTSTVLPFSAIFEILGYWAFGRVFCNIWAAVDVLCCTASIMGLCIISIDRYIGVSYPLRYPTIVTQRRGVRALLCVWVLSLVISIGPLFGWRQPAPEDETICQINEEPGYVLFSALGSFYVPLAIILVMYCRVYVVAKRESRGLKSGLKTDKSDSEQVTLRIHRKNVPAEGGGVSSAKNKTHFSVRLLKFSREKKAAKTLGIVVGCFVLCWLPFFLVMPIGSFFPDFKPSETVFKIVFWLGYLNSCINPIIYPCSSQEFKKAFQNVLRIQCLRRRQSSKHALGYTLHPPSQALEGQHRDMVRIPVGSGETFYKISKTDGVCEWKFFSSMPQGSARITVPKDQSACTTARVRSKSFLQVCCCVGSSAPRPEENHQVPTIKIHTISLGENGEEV
# mouse Cholecystokinin, CCK2 Receptor (CCKB), Cckbr (gene 12426), sequence (P56481 whole entry, looked up): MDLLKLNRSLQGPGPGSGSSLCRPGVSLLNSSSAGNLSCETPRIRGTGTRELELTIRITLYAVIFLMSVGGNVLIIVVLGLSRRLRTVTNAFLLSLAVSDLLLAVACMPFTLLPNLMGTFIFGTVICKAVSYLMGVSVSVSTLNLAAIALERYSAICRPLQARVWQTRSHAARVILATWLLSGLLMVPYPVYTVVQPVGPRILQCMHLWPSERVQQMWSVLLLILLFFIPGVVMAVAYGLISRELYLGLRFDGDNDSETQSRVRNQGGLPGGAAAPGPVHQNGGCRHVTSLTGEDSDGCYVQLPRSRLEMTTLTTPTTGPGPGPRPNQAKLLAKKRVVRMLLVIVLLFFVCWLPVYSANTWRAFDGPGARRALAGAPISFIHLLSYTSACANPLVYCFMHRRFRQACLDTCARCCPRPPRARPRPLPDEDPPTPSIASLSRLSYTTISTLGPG
smiles,measurement,setting,value
CCCCC(CC)C(=O)O (stereo not given),outcome,[1],inactive
CS(=O)(=O)c1ccc([C@@H](CC2CCCC2)C(=O)Nc2cnccn2)cc1Cl,outcome,[1],inactive
CCCCCCCCCCCCCCCCCC[N+](C)(C)Cc1ccccc1,AC50,[2],2.17 µM (active)
O=C(CCCN1CCC(O)(c2ccc(Cl)cc2)CC1)c1ccc(F)cc1,AC50,[3],37.3 µM (active)
same,outcome,[4],inactive
same,AC50,[5],1.75 µM (active)
CC(C)(C)c1ccc(O)c(O)c1,AC50,[2],17.4 µM (active)
CCCCc1oc2ccccc2c1C(=O)c1cc(I)c(OCCN(CC)CC)c(I)c1,outcome,[1],inactive
same,AC50,[3],21.6 µM (active)
same,AC50,[6],22.5 µM (active)
same,AC50,[7],24.5 µM (active)
same,AC50,[5],15.7 µM (active)
C=CC(=C)CC/C=C(\C)CCC=C(C)C,outcome,[2],inactive
CN(C)CCOC(c1ccccc1)c1ccccc1,AC50,[4],6.56 µM (active)
same,outcome,[2],inactive
same,outcome,[5],inactive
CCC(C)c1ccccc1O (stereo not given),AC50,[8],11.5 µM (active)
CCCCCCCCCCCCOS(=O)(=O)O,outcome,[8],inactive
same,AC50,[2],25 µM (active)
CN(Cc1cnc2nc(N)nc(N)c2n1)c1ccc(C(=O)N[C@@H](CCC(=O)O)C(=O)O)cc1,outcome,[8],inactive
same,outcome,[2],inactive
same,outcome,[9],inactive
N=C(N)c1ccc(OCCCCCOc2ccc(C(=N)N)cc2)cc1,AC50,[10],27.8 µM (active)
same,AC50,[4],3.44 µM (active)
same,AC50,[8],10.2 µM (active)
same,AC50,[5],2.4 µM (active)
CN(C)c1ccc(C(=C2C=CC(=[N+](C)C)C=C2)c2ccccc2)cc1,AC50,[2],6.79 µM (active) and 6.47 µM (active)
NC(=NCCCCCCN=C(N)/N=C(\N)Nc1ccc(Cl)cc1)/N=C(\N)Nc1ccc(Cl)cc1,AC50,[10],4.71 µM (active)
same,AC50,[2],3.32 µM (active) and 3.04 µM (active)
O=C1OC2(c3ccccc31)c1cc(I)c(O)c(I)c1Oc1c2cc(I)c(O)c1I,AC50,[2],0.0269 µM (active)
